The record followed here is the supplement of paper PMC9262897, “Low-cost anti-mycobacterial drug discovery using engineered E. coli” (Nature Communications, 2022).

Structures can show the parent of a compound that is named as a salt. ± gives the standard deviation of the averaged measurements.

What all share (test): growth (OD600 after 10 h); higher = more growth (less inhibition)
Experiment [1] deals with E. coli TESEC Alr+ wild-type control. The following applies: compound 0.1 mM; raw OD600 reference: median of DMSO wells 0.241, cell-free background 0.041. As for the experimental part:
(§1)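 TESEC Mtb Alr E. coli, or the Alr+ wild-type control, in 384-well plates with Prestwick library compounds at 0.1 mM and 1% DMSO, across arabinose induction levels of 1E3 to 1E7 nM. Growth is read as OD600 after 10 h at 37 °C in triplicate biological replicates.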

The subject of experiment [2] is E. coli TESEC Mtb Alr. The following applies: compound 0.1 mM. As for the experimental part:
as §1

A further experiment concerns E. coli TESEC Mtb Asd. The note with it: compound 0.1 mM. As for the experimental part: (§2)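 TESEC E. coli strains in which the native enzyme is deleted and replaced by arabinose-inducible Mtb Asd, DapB, CysH or TrpD, each grown in its selective medium. Strains were screened against the Prestwick library at 0.1 mM and 1% DMSO in 384-well format at low and high arabinose induction. Growth is read as OD600 after 10 h in triplicate.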

Experiment [3] deals with E. coli TESEC Alr+ wild-type control. The following applies: compound 0.1 mM; raw OD600 reference: median of DMSO wells 0.49, cell-free background 0.052. As for the experimental part:
(§3)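 TESEC Mtb Alr E. coli (ΔaraC ΔtolC ΔentC Δalr ΔdadX, arabinose-inducible Mtb Alr) or the Alr+ wild-type control strain, grown in defined M9-fructose medium without D-alanine in 96-well plates with Prestwick library compounds at 0.1 mM and 1% DMSO. Low Alr induction is 0.1 µM arabinose and high induction is 10 mM arabinose.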

The test system of experiment [4] is E. coli TESEC Mtb Alr. The note with it: compound 0.1 mM. The protocol: as §3
This is another data set of the same source.

For the next experiment, the system named is E. coli TESEC Mtb DapB. The note with it: compound 0.1 mM. The protocol:
as §2

[5] abbreviates: arabinose 1000 nM, raw OD600 reference: median of DMSO wells 0.294, cell-free background 0.041.
[6] abbreviates: arabinose 10000 nM, raw OD600 reference: median of DMSO wells 0.264, cell-free background 0.041.
Setting [7] is: arabinose 100000 nM, raw OD600 reference: median of DMSO wells 0.201, cell-free background 0.041.
[8] abbreviates: arabinose 1000000 nM, raw OD600 reference: median of DMSO wells 0.193, cell-free background 0.041.
Where [9] appears, read: arabinose 10000000 nM, raw OD600 reference: median of DMSO wells 0.146, cell-free background 0.041.
The mark [10] stands for this setting: arabinose induction (level): High, raw OD600 reference: median of DMSO wells 0.331, cell-free background 0.041.
[11] abbreviates: arabinose induction (level): Low, raw OD600 reference: median of DMSO wells 0.417, cell-free background 0.041.
Setting [12] is: arabinose 100 nM, raw OD600 reference: median of DMSO wells 0.413, cell-free background 0.052.
Where [13] appears, read: arabinose 10000000 nM, raw OD600 reference: median of DMSO wells […], cell-free background 0.052.

For `CC1COc2c(N3CCN(C)CC3)c(F)cc3c(=O)c(C(=O)O)cn1c23` (stereo not drawn) [Ofloxacin], the growth in experiment [1] turned out to be 0.04363 ± 5.8e-05; with E. coli TESEC Mtb Alr [2] (setting [5]), 0.0426 ± 0.00057; in the experiment on E. coli TESEC Mtb Alr [2] (setting [6]), 0.03877 ± 0.00015; in the experiment on E. coli TESEC Mtb Alr [2] (setting [7]), 0.0435 ± 0.0001; with E. coli TESEC Mtb Alr [2] (setting [8]), 0.03957 ± 0.00029; with E. coli TESEC Mtb Alr [2] (setting [9]), 0.044 ± 0.0001. In addition, the growth stood at 0.0587 ± 0.0023 with E. coli TESEC Mtb Asd (setting [10]); 0.0597 ± 0.0025 in the experiment with E. coli TESEC Mtb Asd (setting [11]); 0.0509 ± 0.00059 in experiment [3]; 0.0542 ± 0.0012 in the experiment with E. coli TESEC Mtb Alr [4] (setting [12]); 0.05103 ± 0.00031 with E. coli TESEC Mtb Alr [4] (setting [13]).

For `c1cnc(N2CCN(Cc3ccc4c(c3)OCO4)CC2)nc1` [Piribedil hydrochloride], the growth in experiment [1] is 0.2234 ± 0.0017; with E. coli TESEC Mtb Alr [2] (setting [5]), 0.273 ± 0.0036; in the experiment with E. coli TESEC Mtb Alr [2] (setting [6]), 0.256 ± 0.0059; in the experiment on E. coli TESEC Mtb Alr [2] (setting [7]), 0.179 ± 0.01; with E. coli TESEC Mtb Alr [2] (setting [8]), 0.166 ± 0.0044; with E. coli TESEC Mtb Alr [2] (setting [9]), 0.14 ± 0.0043. The growth with E. coli TESEC Mtb Asd (setting [10]) came out at 0.218 ± 0.013; with E. coli TESEC Mtb Asd (setting [11]) it was 0.399 ± 0.027; in experiment [3], 0.512 ± 0.077; with E. coli TESEC Mtb Alr [4] (setting [12]), 0.398 ± 0.014; in the experiment on E. coli TESEC Mtb Alr [4] (setting [13]) it was 0.366 ± 0.01.

Regarding `O=C1CN(/N=C/c2ccc(-c3ccc([N+](=O)[O-])cc3)o2)C(=O)N1` [Dantrolene sodium salt], the growth in experiment [1] was 0.2259 ± 0.00093; in the experiment on E. coli TESEC Mtb Alr [2] (setting [5]), 0.263 ± 0.0054; in the experiment on E. coli TESEC Mtb Alr [2] (setting [6]) it was 0.184 ± 0.003; with E. coli TESEC Mtb Alr [2] (setting [7]), 0.143 ± 0.007; in the experiment on E. coli TESEC Mtb Alr [2] (setting [8]), 0.105 ± 0.0026; in the experiment on E. coli TESEC Mtb Alr [2] (setting [9]), 0.131 ± 0.0074. Moreover, the growth in the experiment with E. coli TESEC Mtb Asd (setting [10]) is 0.167 ± 0.014; in the experiment on E. coli TESEC Mtb Asd (setting [11]), 0.258 ± 0.013; in the experiment on E. coli TESEC Mtb DapB (arabinose induction (level): High, raw OD600 reference: median of DMSO wells […], cell-free background 0.041) it was 0.192 ± 0.016; in the experiment on E. coli TESEC Mtb DapB (arabinose induction (level): Low, raw OD600 reference: median of DMSO wells 0.227, cell-free background 0.041), 0.231 ± 0.072; in the experiment on E. coli TESEC Mtb Alr [4] (setting [12]) it was 0.319 ± 0.1; with E. coli TESEC Mtb Alr [4] (setting [13]), 0.187 ± 0.033.

On to `OCCN1CCN(CC/C=C2/c3ccccc3Sc3ccc(Cl)cc32)CC1` [Zuclopenthixol dihydrochloride], for which the growth was 0.0505 ± 0.0052 in experiment [1]; 0.257 ± 0.0079 in the experiment with E. coli TESEC Mtb Alr [2] (setting [5]); 0.176 ± 0.005 in the experiment with E. coli TESEC Mtb Alr [2] (setting [6]); 0.1981 ± 0.0017 in the experiment with E. coli TESEC Mtb Alr [2] (setting [7]); 0.0779 ± 0.0011 in the experiment with E. coli TESEC Mtb Alr [2] (setting [8]); 0.14 ± 0.0078 with E. coli TESEC Mtb Alr [2] (setting [9]). Besides, the growth with E. coli TESEC Mtb Asd (setting [10]) stood at 0.205 ± 0.043; in the experiment on E. coli TESEC Mtb Asd (setting [11]), 0.215 ± 0.011; in experiment [3], 0.049 ± 0.0005; in the experiment on E. coli TESEC Mtb Alr [4] (setting [12]), 0.156 ± 0.19; with E. coli TESEC Mtb Alr [4] (setting [13]) it was 0.0523 ± 0.0015.

Regarding `O=c1[nH]cc(F)c(=O)[nH]1` [5-fluorouracil], the growth in experiment [1] is 0.122 ± 0.0069; in the experiment on E. coli TESEC Mtb Alr [2] (setting [5]), 0.155 ± 0.012; in the experiment on E. coli TESEC Mtb Alr [2] (setting [6]), 0.148 ± 0.0051; with E. coli TESEC Mtb Alr [2] (setting [7]) it was 0.0825 ± 0.0014; in the experiment with E. coli TESEC Mtb Alr [2] (setting [8]), 0.0827 ± 0.0053; in the experiment with E. coli TESEC Mtb Alr [2] (setting [9]), 0.08963 ± 0.00055. For the same compound, the growth is 0.193 ± 0.013 in the experiment with E. coli TESEC Mtb Asd (setting [10]); 0.238 ± 0.015 with E. coli TESEC Mtb Asd (setting [11]); 0.556 ± 0.066 in experiment [3]; 0.359 ± 0.041 in the experiment with E. coli TESEC Mtb Alr [4] (setting [12]); 0.134 ± 0.013 in the experiment on E. coli TESEC Mtb Alr [4] (setting [13]).

As to `COc1cccc(N(C)C(=S)Oc2ccc3c(c2)CCCC3)n1` [Liranaftate], the growth in experiment [1] came to 0.213 ± 0.0062; in the experiment on E. coli TESEC Mtb Alr [2] (setting [5]), 0.259 ± 0.0073; with E. coli TESEC Mtb Alr [2] (setting [6]), 0.2888 ± 0.0012; in the experiment with E. coli TESEC Mtb Alr [2] (setting [7]) it was 0.167 ± 0.0063; in the experiment with E. coli TESEC Mtb Alr [2] (setting [8]), 0.1202 ± 0.0011; in the experiment on E. coli TESEC Mtb Alr [2] (setting [9]) it was 0.149 ± 0.0092. The growth in the experiment with E. coli TESEC Mtb Asd (setting [10]) amounted to 0.297 ± 0.025; in the experiment on E. coli TESEC Mtb Asd (setting [11]), 0.426 ± 0.045; in experiment [3], 0.385 ± 0.0054; in the experiment on E. coli TESEC Mtb Alr [4] (setting [12]) it was 0.407 ± 0.038; with E. coli TESEC Mtb Alr [4] (setting [13]), 0.127 ± 0.0031.

Regarding `C[C@H](N[C@@H](CCc1ccccc1)C(=O)O)C(=O)N1CCC[C@H]1C(=O)O` [Enalaprilat dihydrate], the growth came to 0.228 ± 0.0039 in experiment [1]; 0.2913 ± 0.0017 in the experiment with E. coli TESEC Mtb Alr [2] (setting [5]); 0.285 ± 0.011 with E. coli TESEC Mtb Alr [2] (setting [6]); 0.198 ± 0.019 in the experiment on E. coli TESEC Mtb Alr [2] (setting [7]); 0.208 ± 0.01 with E. coli TESEC Mtb Alr [2] (setting [8]); 0.1379 ± 0.0012 in the experiment on E. coli TESEC Mtb Alr [2] (setting [9]). Further, the growth with E. coli TESEC Mtb Asd (setting [10]) amounted to 0.259 ± 0.063; in the experiment with E. coli TESEC Mtb Asd (setting [11]) it was 0.31 ± 0.094; in experiment [3], 0.638 ± 0.025; in the experiment on E. coli TESEC Mtb Alr [4] (setting [12]), 0.411 ± 0.011; in the experiment on E. coli TESEC Mtb Alr [4] (setting [13]), 0.308 ± 0.022.
